Results on eight compounds are retold here after PubChem BioAssay (NCI).

Structures are written as SMILES. This is part of a sample that, as a whole, favours compounds with a hit. Of some 83,000 tested, about 20% had one in any assay.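 Values shown are percent growth following 48 h exposure of cells in 96-well plates to a single concentration of compound; below 10 was considered active.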 Unmarked numbers belong to inactive results. Activity calls are given as the source filed them.

What all share (assay): NCI-60 one-dose screen, 48 h (100 = growth as untreated, 0 = no growth, -100 = all killed)
Conditions in all cases: 10 µM unless noted

The test system of assay [1] is HCT-15 colon.
Assay [2] has as its system HT29 colon.
Assay [3] relates to SNB-75 CNS.
The test system of assay [4] is SNB-19 CNS.
The subject of assay [5] is U251 CNS.
In assay [6] the test system is PC-3 prostate.
In assay [7] the test system is SK-MEL-5 melanoma.
The test system of assay [8] is UACC-62 melanoma.
In assay [9] the test system is LOX IMVI melanoma.
In assay [10] the test system is SK-MEL-28 melanoma.
Assay [11] concerns SK-MEL-2 melanoma.
The subject of assay [12] is EKVX NSCLC.
In assay [13] the test system is SN12C renal.
The subject of assay [14] is UO-31 renal.
In assay [15] the test system is TK-10 renal.
For assay [16], the system named is ACHN renal.
Assay [17] relates to A498 renal.
Assay [18] deals with CCRF-CEM leukemia.
Assay [19] concerns MOLT-4 leukemia.
For assay [20], the system named is SR leukemia.

Take `CC(=O)Nc1c(C(=O)Nc2ccccc2)sc2nc3c(cc12)C(OC(C)=O)CCC3` (stereo not given): the growth in [1] was 99.7%; in assay [2], 104%; in assay [3] it was 88.2%; in assay [4] it was 95.8%; in [5], 94.8%; in [6], 89%. In addition, the growth in assay [7] is 82.5%; in assay [8], 59%; in assay [9] it was 92.2%; in assay [10], 88.9%; in assay [11], 89.8%; in assay [12], 99.6%. In addition, the growth is 89.6% in assay [13]; 72.9% in [14]; 75.9% in assay [15]; 59.5% in assay [16]; -1.22% (active) in assay [17]; 94.6% in assay [18]. Further, the growth in assay [19] is 100%; in [20], 80%.
Turning to `C#C[C@@]1(O)[C@@H](CO)O[C@@H](n2ccc3c(N)ncnc32)[C@@H]1O`, the growth in assay [1] is 2.94% (active); in assay [2], 2.83% (active); in [3], -25.6% (active); in assay [4], 7.29% (active); in assay [5], 3.15% (active); in assay [6] it was -21.4% (active). The growth was -52.7% (active) in assay [7]; -16.5% (active) in [8]; -68.6% (active) in assay [9]; 63.6% in assay [10]; -8.72% (active) in assay [11]; -4.75% (active) in [12]. For the same compound, the growth in assay [13] is -12.3% (active); in [14] it was -14.7% (active); in assay [15] it was 3.25% (active); in [16], 3.47% (active); in [17], -53.2% (active); in [18], 13.3%. Moreover, the figures for the growth in [19] and in [20] were -1.22% (active) and 12.1%, respectively.
For `O=C(Nc1nccs1)c1noc2ccccc12`, the growth was 92.8% in assay [1]; 99.5% in [2]; 87.9% in assay [3]; 93.5% in [4]; 98.5% in assay [5]; 80% in [6]. In addition, the growth in assay [7] is 91.5%; in assay [8], 88%; in [9], 95.8%; in assay [10] it was 103%; in assay [11], 109%; in [12] it was 88.6%. For the same compound, the growth in assay [13] is 97.1%; in [14], 86.1%; in [15] it was 133%; in assay [16] it was 96.9%; in [17], 101%; in assay [18] it was 85.7%. For the same compound, the growth was 96.8% in assay [19] and 87% in [20].
For `CC(C)NS(=O)(=O)c1cccc(-c2ccc3c4c(n(CCCN(C)C)c(=O)c3c2)-c2ccccc2C4=O)c1`, the growth in assay [1] is 67.9%; in [2], -16.2% (active); in [3], 88.9%; in assay [4], 110%; in [5] it was 56%; in [6], 99.8%. The growth in assay [7] is 94.1%; in [8] it was 106%; in [9], 100%; in assay [10] it was 99.5%; in assay [11], 101%; in [12], 105%. For the same compound, the growth was 97.2% in assay [13]; 91% in assay [14]; 114% in assay [15]; 82.4% in [16]; 83.3% in [17]; 1.51% (active) in [18]. Also, the growth in assay [19] was 68.2%; in assay [20], -27% (active).
For `COc1cc(NC(=O)Nc2cnc(Nc3ccc(N4CCOCC4)cc3)nc2Oc2ccc(F)cc2)cc(OC)c1`, the growth is 104% in [1]; 86.9% in assay [2]; 100% in assay [3]; 96% in [4]; 78.8% in assay [5]; 83% in [6]. The growth in assay [7] was 80.6%; in assay [8], 106%; in [9], 91%; in assay [10] it was 106%; in [11] it was 101%; in assay [12], 108%. Further, the growth in assay [13] is 61.8%; in [14], 93%; in assay [15] it was 116%; in assay [16], 99.9%; in assay [17], 102%; in [18], 92.9%. Also, the growth is 77.2% in [19] and 66.2% in assay [20].
As for `Cc1cnc(-c2ccc(-c3ccc(NC(=O)Nc4c(F)cc(F)cc4F)cc3F)c3c2C(=O)NC3)[nH]1`, the growth in assay [1] is 49.4%; in assay [2], 27%; in [3] it was 17.3%; in assay [4], 41.9%; in assay [5] it was 8.19% (active); in [6] it was 39.7%. In addition, the growth in assay [7] is 38.5%; in assay [8] it was 0.806% (active); in assay [9] it was 32.9%; in [10], 39.1%; in [11], 58.1%; in assay [12], 52%. Further, the growth was 3.34% (active) in assay [13]; 50.3% in [14]; 83.6% in assay [15]; 50.4% in assay [16]; 22.4% in assay [17]; 23.9% in assay [18]. For the same compound, the growth in [19] is 18.3%; in assay [20], -3.54% (active).
`C[C@H]1[C@H](C)CC[C@]2(C(=O)OCCOCCOCC[P+](c3ccccc3)(c3ccccc3)c3ccccc3)CC[C@]3(C)C(=CC[C@@H]4[C@@]5(C)CC[C@H](OC(=O)C(Cl)Cl)C(C)(C)[C@@H]5CC[C@]43C)[C@H]12`: the growth in [1] is 17.1%; in assay [2] it was 3.81% (active); in assay [3], 19.7%; in assay [4] it was 20.4%; in assay [5], 11.3%; in assay [6], 5.1% (active). Further, the growth in assay [7] is -97.7% (active); in assay [8], -23.9% (active); in assay [9], -21.1% (active); in [10], 30%; in assay [11] it was -21.5% (active); in [12], -3.78% (active). Moreover, the growth is -6.85% (active) in [13]; 3.95% (active) in assay [14]; 12.7% in assay [15]; -1.41% (active) in [16]; 6.28% (active) in assay [17]; 7.44% (active) in assay [18]. Also, the growth in assay [19] was -6.91% (active); in assay [20], -33.5% (active).
In the case of `CC(=O)c1cc2c(N)c(C(=O)Nc3ccccn3)sc2nc1C`, the growth in [1] is 82.8%; in assay [2], 85.5%; in [3], 75.1%; in assay [4] it was 82.4%; in [5], 77.7%; in [6], 99.3%. The growth in [7] was 64.5%; in assay [8] it was 57.8%; in [9], 91.6%; in assay [10], 82.1%; in assay [11], 53.6%; in [12], 74.7%. Besides, the growth in assay [13] is 92.7%; in [14], 86.7%; in assay [15], 90.8%; in assay [16], 98.9%; in assay [17] it was 30.3%; in assay [18] it was 102%. The growth in assay [19] is 98.2%; in assay [20], 69.2%.
